# Rows were chosen to be rich in hits. Some 2% of all compounds tested hit in one or more screens of this group.
# NR1D1 modulator: modulators of Rev-erb alpha DNA binding, primary screen, biochemical, FITC-DNA, fluorescence polarization, uHTS | actives 0.79% (n = 370,000) | activity, % at 10 µM | Rev-erbα–FITC-DNA binding, 90 min | AID 1259318, 2017;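 active = activity above about 14%, limit read from the data; passing the limit was not always enough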;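 note: 0% = DMSO wells with 35 nM protein and 100% = DMSO wells with 750 nM protein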
# ABCB6 inh MLPCN: ABCB6 transporter inhibitors, primary screen, K562-ABCB6 cells, flow cytometry, MLPCN library; ATP-binding cassette sub-family B member 6 (Homo sapiens), Q9NP58; K562-ABCB6 porphyrin accumulation, 1 h; hits give low values; fluorescence ratio to DMSO, % at 10 µM; actives 0.19% (n = 360,000);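 active = fluorescence ratio to DMSO below 75%, the collection mean minus 3 SD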;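 note: signal is porphyrin accumulated inside mitochondria; 100% equals median channel fluorescence of DMSO control wells; lower ratio means ABCB6 inhibition with less porphyrin fluorescence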
# PG9 binder: binders of HIV-1 gp120 antibody PG9, primary screen, biochemical, TR-FRET; AID 624416, 2012; actives 0.43% (n = 360,000); inhibition, % at 6.7 µM; HIV-1 gp120 / PG9 antibody interaction; TR-FRET gp120-PG9 antibody binding; in the data active = inhibition above about 8.5%
# VLA-4 inh: inhibition in human VLA-4 binding assay, primary screen, VLA-4 allosteric modulator project, MLPCN library, flow cytometry, VLA-4 expressing cells; ligand binding flow cytometry; inhibition, % (about 7 µM as worked out from the volumes in the protocol); actives 0.2% (n = 330,000); in the data active = inhibition above about 50%
# Exocytosis inh: LAMP-1 surface exposure blockers, TALL-104 cells – cell-based, flow cytometry, MLPCN library, primary screen; TALL-104 LAMP-1 surface exposure; cells stimulated with thapsigargin and PMA; inhibition, % at 10 µM; actives 0.66% (n = 360,000); AID 651702, 2012;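 active = inhibition above about 55%, limit read from the data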
# Rev-erbA confirm: modulators of Rev-erb alpha DNA binding, confirmation, biochemical, FITC-DNA, fluorescence polarization, single point | shares compounds with NR1D1 modulator | 90 min | activation, % at 25 µM | actives 61% (n = 3,000);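 active = activation at or above a set limit, or at least 3 SD above the negative control mean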;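 note: 0% = 35 nM protein with DMSO and 100% = 750 nM protein high control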
# RORg counter: modulation of RORgamma DNA binding, dose response, counter-screen for Rev-erb alpha modulator project, biochemical, fluorescence polarization, FITC-DNA; shares compounds with NR1D1 modulator; purified RORgamma protein-FITC-DNA binding; IC50, µM; actives 8% (n = 910); AID 1259320, 2017;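 active = Compounds whose fitted half-maximal concentration for disrupting protein-DNA binding is below 10 micromolar; the record names Rev-erb in its text, so the target is in doubt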
# The depositor's hits bear a star; i = inactive; · = not tested or not shown; ! = a repeat was not active.
SMILES,NR1D1 modulator,ABCB6 inh MLPCN,PG9 binder,VLA-4 inh,Exocytosis inh,Rev-erbA confirm,others
O=C(CNS(=O)(=O)c1ccc(Cl)s1)N1CCN(c2ccccn2)CC1,5.0,·,·,·,·,·,
O=c1[nH]c2ccccc2nc1/C=C(\O)c1cccs1,43.1*,94.0,-6.6,-61.3,0.4,21.8*,
COC(=O)c1c(-c2ccccc2)csc1NC1=NS(=O)(=O)c2ccccc21,30.8*,95.0,-2.4,-4.6,-0.2,11.9,
Cc1cc(NC(=O)CSc2nc3c(cc2C#N)CCCC3)no1,35.4*,89.0,0.3,-11.6,4.9,25.9*,
O=C(CSc1nnc(-c2ccc(Cl)cc2)n1-c1ccccc1)Nc1ccc(Oc2ccccc2)cc1,21.9*,·,·,·,·,9.9,
CN(C)c1ccc(N=Nc2ccccc2C(=O)OCC(=O)N2CCCCCC2)cc1,26.8*,97.0,-1.9,0.2,-1.0,34.8*,RORg counter=>40
Cc1cc(NC(=O)CSc2nc3c(cc2C#N)CCC3)no1,23.0*,90.0,-2.2,5.5,-11.2,9.0,
CCOC(=O)CC[C@@H]1CC[C@]2(CCCN(Cc3cccs3)C2)O1,2.6,·,·,·,·,·,
Cc1ccc(NC(=O)CN(C)C(=O)COC(=O)COc2ccc(C#N)cc2)cc1,15.6,94.0,-2.2,-8.8,-9.5,·,
O=[N+]([O-])c1ccccc1C=NNc1ccccc1,-3.7,101.0,-1.7,·,10.1,·,
Nc1ccc2nc3c(=O)n(CCc4ccccc4)c(=O)[nH]c3nc2c1,71.8*,147.0,-6.0,1.2,-1.1,63.8*,RORg counter=i
O=C(Nc1ccncc1)c1cc(-c2ccccn2)nc2ccccc12,3.5,97.0,-0.5,8.7,0.7,·,
O=C(NCc1cc(C(F)(F)F)ccc1Cl)c1cccc2c1C(=O)c1ccc(-c3ccc(OC(F)(F)F)cc3)cc1S2(=O)=O,·,·,·,18.4,·,·,
O=C(Nc1ccc2nn(-c3ccccc3)nc2c1)c1ccc2c(c1)OCO2,23.2*,95.0,-19.2,11.1,1.0,27.9*,
CC1=NCCN1S(=O)(=O)c1c(C(C)C)cc(C(C)C)cc1C(C)C,44.6*,98.0,1.2,12.4,-0.8,44.4*,RORg counter=>40
O=c1c2cnn(-c3ccccc3)c2nc(-c2cccs2)n1-c1ccc(Cl)cc1,22.6*,96.0,0.3,15.9,-2.0,10.0,
CCOc1ccccc1NC(=O)c1sc2nc(C)nc(N3CCOCC3)c2c1C,40.8*,97.0,-0.5,2.5,4.7,7.0,
O=C(Nc1c(-c2ccc(F)cc2)nc2ncccn12)c1ccccc1,1.3,·,·,·,·,·,
CS(=O)(=O)c1ccc2nc(NC(=O)c3ccccc3)sc2c1,0.4,99.0,0.3,-0.2,0.2,·,
CCCCNc1c(-c2ccc(SC3CCCCC3)c(OC)c2)nc2ccc(Cl)cn12,19.6*,119.0,-2.4,1.6,-3.6,8.8,
COCCN(C(=O)COc1ccc(Cl)cc1)c1nnc(-c2cccnc2)s1,24.2*,130.0,-0.2,4.9,2.3,15.7,
CCOc1ccc(C2/C(=C(/O)c3ccc4c(c3)CC(C)O4)C(=O)C(=O)N2CC2CCCO2)cc1 (configuration not stated),-0.5,101.0,0.7,1.4,-0.1,·,
O=C(CSc1nc(-c2ccco2)cc(C(F)(F)F)n1)N1CCCc2ccccc21,24.7*,90.0,-0.4,-3.4,1.0,14.1,
COc1cc(-c2noc(-c3cccc(Cl)c3)n2)cc(OC)c1OC,73.6*,96.0,4.0,-9.1,-2.8,122.7*,
COc1ccc(CCn2c(O)c(C=Nc3cccc(F)c3)c(=O)[nH]c2=O)cc1OC,38.5*,95.0,2.6,-5.5,-0.1,1.0,
SMILES,NR1D1 modulator,ABCB6 inh MLPCN,PG9 binder,VLA-4 inh,Exocytosis inh,Rev-erbA confirm,others
CCCCCN(C(=O)CCC(=O)OCC(=O)c1ccc(C(C)(C)C)cc1)c1c(N)n(CCCC)c(=O)[nH]c1=O,-4.5,94.0,-1.0,5.5,-10.3,·,
O=C(CSc1nnc(-c2ccccc2)o1)N1CCc2ccccc2C1,2.8,93.0,0.3,6.0,-0.9,·,
O=C(OCC#CCSc1nnc(-c2cccc3ccccc23)o1)c1ccc(F)c(F)c1,-2.2,·,·,·,·,·,
CC(C)Nc1nc(-c2ccccn2)nc(-c2ccccc2)c1C#N,8.4,99.0,-1.4,4.7,-1.0,·,
CC1(C)Cc2c(c(N3CCOCC3)nc3snc(NC(=O)c4ccccc4)c23)CO1,1.6,96.0,-1.1,1.5,2.8,·,
CSc1nnc(NC(=O)c2nc(S(=O)(=O)Cc3ccccc3)ncc2Cl)s1,1.6,104.0,-2.8,5.2,34.6,·,
CCOC(=O)c1c(-c2ccccc2)csc1NC(=O)c1cc(S(=O)(=O)N2CCOCC2)ccc1C,33.6*,94.0,-0.5,29.0,0.2,49.4*,RORg counter=>40
O=C(NC1CCCCC1)O[C@H]1CC[C@@]23CCCN2C(=O)CCC[C@H]3C1,-3.9,·,·,·,·,·,
CCCC[C@H](C(=O)N(C)c1ccccc1)[C@@H](O)c1ccc(C(C)=O)cc1,1.2,·,·,·,·,·,
CC(C)CN1C(=O)[C@]2(CC(=O)N(C)C2c2ccccc2)c2cc(-n3cc(CN(C)C)nn3)ccc21 (some centres not stated),-0.4,·,·,·,·,·,
CCOC(=O)c1c(NC(=O)c2c(Br)cnn2CC)sc(C)c1C,28.1*,95.0,1.4,-11.9,0.7,11.7,
O=C1C(=Cc2ccccc2Cl)CCc2ccccc21,0.8,98.0,-0.2,·,3.1,·,
CC(=O)c1cccc(NC(=O)Cn2nc(-c3ccc(Cl)cc3)ccc2=O)c1,23.3*,95.0,0.3,-17.1,-1.3,12.4,
O=C(NCc1cccc(F)c1)c1cccc2c1C(=O)c1ccc(N3CCOCC3)cc1S2(=O)=O,117.6*,90.0,-2.5,-0.4,16.3,87.1*,RORg counter=>40
COc1cc(NC(=O)c2cc(-c3cccnc3)nc3ccc(Br)cc23)cc(OC)c1,31.4*,97.0,3.2,11.7,-28.0,20.4*,
CCn1ncc(Br)c1C(=O)Nc1sc2c(c1C(=O)OC)CCC2,4.5,102.0,0.1,-13.7,1.4,·,
O=C(NCc1ccc(C(=O)NCC2CCCO2)cc1)c1cccc(Br)c1 (configuration not stated),-1.6,·,·,·,·,·,
COc1ccc(/C=C/c2cc(O)cc(OC3OC(CO)C(O)C(O)C3O)c2)cc1 (configuration not stated),0.2,98.0,-1.1,·,-1.7,·,

# From PubChem
